For 32 compounds, Inhibition results are on record in ChEMBL document CHEMBL4513149, “CO-ADD screening of MMV (CH) - MMV compounds” (2021).

As a reminder, the Inhibition is the relative decrease from the control value, in per cent.

The test system of one assay is Klebsiella pneumoniae. The note with it: Concentration 20 uM; ASSAY_TEST Inhibition of Bacterial Growth; detection method Absorption (OD600); MEDIA CAMHB; plate type 384well; NBS; CORNING #3640; time 18 hr.
The next assay deals with Candida albicans. The conditions noted are these: 20 µM.
In a further assay the test system is Cryptococcus neoformans. The note with it: Concentration 20 uM; ASSAY_TEST Inhibition of Fungal Growth; detection method Resazurin; Absorption (OD600-OD570); plate type 384well; NBS; CORNING #3640.

The structures appear in SMILES notation. Results with a measured potency or affinity are listed apart.

As to `CC(C)=CCC/C(C)=C\CNCCNC1C2CC3CC(C2)CC1C3` (stereo unspecified), the Inhibition came out at 18.7% in the assay with Klebsiella pneumoniae, 2.31% in the assay on Candida albicans and 16.24% in the assay on Cryptococcus neoformans.

Turning to `CCCn1c(CNc2ccccc2O)nc2ccccc21`, the Inhibition in the assay on Klebsiella pneumoniae was 12.8%; in the assay on Candida albicans, -0.42%; with Cryptococcus neoformans, -15.95%.

On to `CCOC(=O)c1c(NC(=O)c2c(F)c(F)c(F)c(F)c2F)sc(C(N)=O)c1C`, for which the Inhibition in the assay with Klebsiella pneumoniae was 11.9%; in the assay with Candida albicans, 5.2%; in the assay with Cryptococcus neoformans, -6.59%.

Consider `CN1CCN(c2cc(-c3ccc(F)cc3)nc(-c3ccncc3)n2)CC1`, for which the figures for the Inhibition with Klebsiella pneumoniae, in the assay with Candida albicans and in the assay on Cryptococcus neoformans were 4.2%, 3.25% and -11.56%, respectively.

As to `O=C(C1CCCCC1)N1CC(=O)N2CCc3ccccc3C2C1` (stereo unspecified) [PRAZIQUANTEL], the Inhibition in the assay on Klebsiella pneumoniae is 12.46%; in the assay on Candida albicans, 4.53%; with Cryptococcus neoformans, -6.4%.

For the compound `NCC(=O)N1CCn2c(nc(-c3ccccc3)c2Nc2ccc3c(c2)OCO3)C1`, the Inhibition with Klebsiella pneumoniae came to 4.52%; with Candida albicans, 3.31%; in the assay on Cryptococcus neoformans, 7.53%.

For the compound `COc1ccc(-c2cnc3cnc(-c4cccc(OC(C)C)c4)cn23)cc1`, the figures for the Inhibition in the assay on Klebsiella pneumoniae, in the assay on Candida albicans and in the assay on Cryptococcus neoformans were 4.82%, 11.6% and -13.72%, respectively.

For the compound `O=C1[C@@H](Oc2ccccc2)[C@@H](c2ccc(Cl)cc2)N1CCn1cnc2c(NCc3ccccc3)ncnc21`, the Inhibition is 2.13% with Klebsiella pneumoniae, 33.5% with Candida albicans and -6.99% in the assay with Cryptococcus neoformans.

For the compound `COc1cccc(OC)c1C(=O)Nc1ccc(Cl)c(-c2nc3ccccc3s2)c1`, the Inhibition with Klebsiella pneumoniae was 2.41%; in the assay with Candida albicans, 4.58%; with Cryptococcus neoformans, -8.77%.

As for `CCn1ncc2c(NC3CCOCC3)c(CNC(=O)c3ccnn3C)c(C)nc21`, the Inhibition in the assay with Klebsiella pneumoniae was -4.12%; in the assay with Candida albicans it was 0.07%; with Cryptococcus neoformans it was -8.07%.

In the case of `CS(=O)(=O)Cc1nc2ccccc2oc1=O`, the Inhibition was 16.91% with Klebsiella pneumoniae, 1.55% with Candida albicans and -16.09% with Cryptococcus neoformans.

For the compound `O=C(NC1CC1)c1ccc(N2CCC(Cc3ccccc3)CC2)nc1`, the Inhibition in the assay on Klebsiella pneumoniae is 19.39%; in the assay with Candida albicans, 4.1%; with Cryptococcus neoformans, -7.07%.

For `CC1(COc2ccc(N3CCC(Oc4ccc(OC(F)(F)F)cc4)CC3)cc2)Cn2cc([N+](=O)[O-])nc2O1` (stereo unspecified), the results for the Inhibition with Klebsiella pneumoniae, with Candida albicans and in the assay on Cryptococcus neoformans were 19.71%, 20.4% and -2.75%, respectively.

`COC(=O)C1=C(C)NC(C)=C(C(=O)OC(C)C)C1c1cccc2nonc12` (stereo unspecified) [ISRADIPINE]: the Inhibition in the assay on Klebsiella pneumoniae is 6.29%; with Candida albicans, 4.19%; in the assay with Cryptococcus neoformans, -10.15%.

Take `Cc1cnc(N2CCN[C@@H](Cc3ccccc3)C2)nc1Oc1ccc(-n2ccnc2)cc1.Cl`: the Inhibition with Klebsiella pneumoniae was 8.14%; with Candida albicans it was 2.69%; with Cryptococcus neoformans, -5.74%.

Regarding `COc1ccc(-c2nnc3ccc(-c4cccc(C(C)C)c4)cn23)cc1OC`, the Inhibition with Klebsiella pneumoniae was -10.87%; with Candida albicans, 15%; in the assay on Cryptococcus neoformans it was -9.03%.

In the case of `c1ccc(Oc2ccc(-c3cncc(-c4ccc5[nH]ccc5c4)n3)cc2)cc1`, the Inhibition in the assay with Klebsiella pneumoniae was 5.9%; in the assay with Candida albicans, 4.38%; with Cryptococcus neoformans it was -8.14%.

On to `CCCc1ccc(S(=O)(=O)Nc2ccc(CN3CCN(CC4CC4)CC3)cc2)cc1`, for which the Inhibition with Klebsiella pneumoniae is 16.66%; in the assay with Candida albicans, 4.6%; in the assay on Cryptococcus neoformans, -0.39%.

On to `O=C(NCc1ccoc1)N1CCN(Cc2ccc3c(c2)OCO3)CC1`, for which the Inhibition in the assay with Klebsiella pneumoniae was determined as 7.21%; with Candida albicans, 2.46%; in the assay with Cryptococcus neoformans, 10.58%.

As to `COc1ccc(C(=N)N)cc1-c1cn(-c2ccc(C(=N)N)cc2)nn1.Cl.Cl`, the Inhibition turned out to be 8.73% in the assay on Klebsiella pneumoniae, 3.44% in the assay with Candida albicans and 4.63% with Cryptococcus neoformans.

For `CCOc1ccc2cc(-c3nn(CC4CCN(C)CC4)c4ncnc(N)c34)ccc2c1.Cl`, the values for the Inhibition in the assay with Klebsiella pneumoniae, in the assay on Candida albicans and with Cryptococcus neoformans were 14.21%, 4.38% and -9.79%, respectively.

Take `CN1CCC(NCc2cccc(-c3ccc(S(=O)(=O)NCc4ccccc4)cc3)c2)CC1`: the figures for the Inhibition with Klebsiella pneumoniae, in the assay on Candida albicans and in the assay with Cryptococcus neoformans were 9.08%, 3.63% and -7.83%, respectively.

For `Cn1ncc2c(N3CCOCC3)nc(NCCc3c[nH]c4ccccc34)nc21` [TDR79432], the figures for the Inhibition in the assay on Klebsiella pneumoniae, in the assay with Candida albicans and in the assay with Cryptococcus neoformans were 9.02%, 4.1% and -8.59%, respectively.

Consider `COc1ccc(N(CCc2cccc(C)n2)C(C)=O)cc1`, for which the Inhibition with Klebsiella pneumoniae was 13.85%; in the assay on Candida albicans, 2.97%; in the assay on Cryptococcus neoformans it was -4.26%.

For `COc1ccc(-c2cncc3ccc(C(=O)NCCCn4ccnc4)nc23)cc1`, the Inhibition in the assay with Klebsiella pneumoniae was 3.32%; with Candida albicans, 4.61%; in the assay on Cryptococcus neoformans it was -8.59%.

With `O=C(CCC1CCCCC1)Nc1cccc(-c2nnc(-c3ccco3)o2)c1`, the Inhibition in the assay with Klebsiella pneumoniae was 9.71%; in the assay with Candida albicans it was 5.6%; with Cryptococcus neoformans, -12.99%.

For `COc1ccc(-c2cnc3ccc(NCc4ccc(S(N)(=O)=O)cc4)nn23)cn1`, the Inhibition with Klebsiella pneumoniae was 16.22%; in the assay with Candida albicans it was 4.45%; in the assay on Cryptococcus neoformans it was -9.08%.

As for `O=C(Nc1c(O)cccc1-c1nc2c(C(=O)O)cccc2o1)c1cc(-c2ccccc2)on1`, the Inhibition with Klebsiella pneumoniae is -9.4%; with Candida albicans, 3.49%; with Cryptococcus neoformans it was -10.86%.

Take `CC(C)C(C(=O)Nc1ccc(S(=O)(=O)N(C)C)cc1)c1ccc(Cl)cc1` (stereo unspecified): the Inhibition with Klebsiella pneumoniae is -12.7%; in the assay with Candida albicans it was 4.83%; with Cryptococcus neoformans, -3.24%.

Consider `CC(C)(C)OC(=O)N1CCC(Cn2nc(-c3cnc4ccccc4c3)c3c(N)ncnc32)CC1`, for which the Inhibition in the assay on Klebsiella pneumoniae is 15.77%; with Candida albicans it was 2.29%; in the assay on Cryptococcus neoformans it was -9.75%.

As for `CCc1nc2ccc(Cl)cn2c1C(=O)NCc1ccc(N2CCC(c3ccc(OC(F)(F)F)cc3)CC2)cc1` [TELACEBEC], the results for the Inhibition in the assay with Klebsiella pneumoniae, in the assay with Candida albicans and in the assay with Cryptococcus neoformans were 18.33%, 2.34% and -3.29%, respectively.

With `COc1cc(C(F)(F)F)nc2ccc(C)c(N)c12`, the figures for the Inhibition in the assay on Klebsiella pneumoniae, in the assay with Candida albicans and in the assay on Cryptococcus neoformans were 11.25%, 6.41% and -9.66%, respectively.
